Drawing on publication PMC7862700, “An all-to-all approach to the identification of sequence-specific readers for epigenetic DNA modifications on cytosine”, this text covers binding signal for one sequence.

Common to all, as to experiment: DAPPL (digital affinity profiling via proximity ligation, sequencing); 10 mM Tris-HCl pH 7.5, 50 mM NaCl, 1 mM DTT, 4% glycerol, room temperature, 30 min; GST-TFs on glutathione beads, 16-mer random dsDNA library, 0.1% formaldehyde crosslink after washing; high values mean tight binding
Experiment [1] has as its target T1, FEV (Homo sapiens, UniProt Q99581 1-238).
T1 sequence: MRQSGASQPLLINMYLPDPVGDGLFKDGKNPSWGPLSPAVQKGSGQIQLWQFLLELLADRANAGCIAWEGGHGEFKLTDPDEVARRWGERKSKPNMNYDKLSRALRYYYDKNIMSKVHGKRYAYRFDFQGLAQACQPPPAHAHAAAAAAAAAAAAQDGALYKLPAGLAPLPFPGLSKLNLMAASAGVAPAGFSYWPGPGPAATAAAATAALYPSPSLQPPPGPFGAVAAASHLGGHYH
As to conditions: protein: recombinant; tags: N-terminal GST; dsDNA, one strand shown. In a few lines:
(§1)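 Yeast served to express human transcription factors as GST fusions, which were then captured on glutathione beads and labelled with DNA barcodes. Pooled with a tag-only sample, they were incubated with 200 nmole of a 16-mer random double-stranded DNA library for 30 min at room temperature in Tris/NaCl/DTT/glycerol buffer, washed, crosslinked with 0.1% formaldehyde, ligated by proximity, amplified by PCR and sequenced. Dividing each hexamer's read frequency for a factor by its frequency for the tag-only sample gives the binding signal.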

In experiment [2] the target is ETV5 (Homo sapiens, UniProt P41161 1-510). As to conditions: protein: recombinant; tags: N-terminal GST; dsDNA, one strand shown. The essentials:
as §1

Experiment [3] has as its target HSF1 (Homo sapiens, UniProt Q00613 1-529). As to conditions: protein: recombinant; tags: N-terminal GST; chain copies: 3; dsDNA, one strand shown. The essentials: as §1
In experiment [4] the target is T2, SPIC (Homo sapiens, UniProt Q8N5J4 1-248).
T2 sequence: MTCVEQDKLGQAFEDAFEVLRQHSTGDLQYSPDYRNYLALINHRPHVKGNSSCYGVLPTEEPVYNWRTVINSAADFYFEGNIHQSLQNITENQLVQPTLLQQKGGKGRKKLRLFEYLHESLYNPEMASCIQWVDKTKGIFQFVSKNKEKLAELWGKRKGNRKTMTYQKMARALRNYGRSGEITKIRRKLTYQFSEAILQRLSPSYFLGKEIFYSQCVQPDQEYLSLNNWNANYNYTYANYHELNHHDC
As to conditions: protein: recombinant; tags: N-terminal GST; dsDNA, one strand shown. The essentials:
as §1

For experiment [5], the target named is ELF4 (Homo sapiens, UniProt Q99607 1-663). The settings on record: protein: recombinant; tags: N-terminal GST; dsDNA, one strand shown. In a few lines: as §1
ELF4, sequence (Q99607 whole entry): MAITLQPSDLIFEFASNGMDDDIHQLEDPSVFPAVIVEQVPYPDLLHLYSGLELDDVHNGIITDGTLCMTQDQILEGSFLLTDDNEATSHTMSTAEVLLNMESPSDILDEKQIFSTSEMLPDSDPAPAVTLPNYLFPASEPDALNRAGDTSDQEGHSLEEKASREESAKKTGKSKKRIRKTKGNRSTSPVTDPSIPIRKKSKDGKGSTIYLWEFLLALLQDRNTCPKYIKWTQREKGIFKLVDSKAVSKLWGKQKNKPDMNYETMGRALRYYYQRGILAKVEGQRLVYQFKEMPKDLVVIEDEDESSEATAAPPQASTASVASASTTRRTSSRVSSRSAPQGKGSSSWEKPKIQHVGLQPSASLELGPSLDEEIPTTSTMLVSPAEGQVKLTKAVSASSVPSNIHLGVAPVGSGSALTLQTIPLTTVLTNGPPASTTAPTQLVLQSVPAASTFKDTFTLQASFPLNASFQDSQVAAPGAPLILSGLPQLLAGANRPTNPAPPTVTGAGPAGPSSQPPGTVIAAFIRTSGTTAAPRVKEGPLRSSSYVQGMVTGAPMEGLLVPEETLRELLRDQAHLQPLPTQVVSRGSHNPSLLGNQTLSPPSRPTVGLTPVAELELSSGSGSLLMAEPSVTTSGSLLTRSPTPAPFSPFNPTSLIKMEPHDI
Experiment [6] has as its target T3, ELK4 (Homo sapiens, UniProt P28324-2 1-405).
T3 sequence: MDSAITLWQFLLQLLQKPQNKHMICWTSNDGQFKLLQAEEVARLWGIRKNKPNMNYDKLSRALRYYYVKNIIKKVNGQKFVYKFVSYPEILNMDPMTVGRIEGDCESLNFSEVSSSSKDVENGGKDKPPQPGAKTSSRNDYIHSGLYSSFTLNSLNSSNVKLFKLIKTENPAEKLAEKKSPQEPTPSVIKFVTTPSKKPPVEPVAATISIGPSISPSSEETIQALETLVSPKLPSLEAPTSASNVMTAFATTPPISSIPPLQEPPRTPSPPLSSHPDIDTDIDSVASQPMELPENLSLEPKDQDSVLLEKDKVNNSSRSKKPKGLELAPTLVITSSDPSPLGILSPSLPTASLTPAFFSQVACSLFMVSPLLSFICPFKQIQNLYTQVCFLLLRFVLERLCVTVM
The settings on record: protein: recombinant; tags: N-terminal GST; dsDNA, one strand shown. The essentials: as §1

The target in experiment [7] is T4, ETV2 (Homo sapiens, UniProt O00321 1-342).
T4 sequence: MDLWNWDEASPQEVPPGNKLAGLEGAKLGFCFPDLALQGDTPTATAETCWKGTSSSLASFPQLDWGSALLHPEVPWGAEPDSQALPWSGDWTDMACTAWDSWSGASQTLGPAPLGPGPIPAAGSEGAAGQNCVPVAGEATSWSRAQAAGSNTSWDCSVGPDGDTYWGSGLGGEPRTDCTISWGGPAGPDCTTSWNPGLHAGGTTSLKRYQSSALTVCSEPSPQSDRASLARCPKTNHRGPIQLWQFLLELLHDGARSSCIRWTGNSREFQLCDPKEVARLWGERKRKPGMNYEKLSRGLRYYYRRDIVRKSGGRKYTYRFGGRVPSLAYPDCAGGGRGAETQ
The settings on record: protein: recombinant; tags: N-terminal GST; dsDNA, one strand shown. The essentials:
as §1

The target of experiment [8] is T5, ELF3 (Homo sapiens, UniProt P78545 1-371).
T5 sequence: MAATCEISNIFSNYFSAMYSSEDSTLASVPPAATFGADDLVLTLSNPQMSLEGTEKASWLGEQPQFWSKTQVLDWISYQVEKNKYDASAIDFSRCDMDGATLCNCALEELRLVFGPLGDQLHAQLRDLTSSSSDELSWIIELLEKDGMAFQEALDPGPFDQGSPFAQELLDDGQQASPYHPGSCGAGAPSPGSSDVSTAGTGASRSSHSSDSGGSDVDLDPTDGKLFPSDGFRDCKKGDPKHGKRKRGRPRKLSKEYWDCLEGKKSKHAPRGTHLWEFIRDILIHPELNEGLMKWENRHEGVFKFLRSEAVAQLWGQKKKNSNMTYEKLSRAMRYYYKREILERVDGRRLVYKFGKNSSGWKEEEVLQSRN
The settings on record: protein: recombinant; tags: N-terminal GST; dsDNA, one strand shown. In a few lines:
as §1

Experiment [9] deals with CRX (Homo sapiens, UniProt O43186 1-299). As to conditions: protein: recombinant; tags: N-terminal GST; dsDNA, one strand shown. The essentials: as §1
CRX, sequence (O43186 whole entry): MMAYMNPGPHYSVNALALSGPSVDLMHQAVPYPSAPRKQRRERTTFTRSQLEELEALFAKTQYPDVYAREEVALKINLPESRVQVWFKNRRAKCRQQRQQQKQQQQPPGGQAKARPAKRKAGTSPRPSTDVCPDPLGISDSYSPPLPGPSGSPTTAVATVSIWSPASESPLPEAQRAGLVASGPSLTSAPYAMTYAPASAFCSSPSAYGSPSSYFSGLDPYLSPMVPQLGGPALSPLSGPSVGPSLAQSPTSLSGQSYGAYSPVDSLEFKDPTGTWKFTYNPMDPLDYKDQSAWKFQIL
In experiment [10] the target is ETV1 (Homo sapiens, UniProt P50549 1-477). The settings on record: protein: recombinant; tags: N-terminal GST; dsDNA, one strand shown. In a few lines: as §1
ETV1, sequence (P50549 whole entry): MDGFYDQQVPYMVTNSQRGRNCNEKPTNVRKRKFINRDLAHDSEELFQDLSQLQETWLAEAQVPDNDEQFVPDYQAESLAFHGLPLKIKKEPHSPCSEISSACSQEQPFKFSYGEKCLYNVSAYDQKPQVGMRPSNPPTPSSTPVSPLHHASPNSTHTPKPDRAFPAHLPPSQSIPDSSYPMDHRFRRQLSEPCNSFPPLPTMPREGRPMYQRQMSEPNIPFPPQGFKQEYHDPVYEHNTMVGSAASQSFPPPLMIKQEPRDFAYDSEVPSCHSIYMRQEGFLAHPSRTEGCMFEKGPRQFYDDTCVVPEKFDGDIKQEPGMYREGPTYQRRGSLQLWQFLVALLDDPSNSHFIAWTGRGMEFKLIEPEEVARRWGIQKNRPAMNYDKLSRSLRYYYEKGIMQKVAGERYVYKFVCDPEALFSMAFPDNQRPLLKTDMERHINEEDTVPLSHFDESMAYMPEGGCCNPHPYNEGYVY
Experiment [11] deals with T6, ERF (Homo sapiens, UniProt P50548 1-548).
T6 sequence: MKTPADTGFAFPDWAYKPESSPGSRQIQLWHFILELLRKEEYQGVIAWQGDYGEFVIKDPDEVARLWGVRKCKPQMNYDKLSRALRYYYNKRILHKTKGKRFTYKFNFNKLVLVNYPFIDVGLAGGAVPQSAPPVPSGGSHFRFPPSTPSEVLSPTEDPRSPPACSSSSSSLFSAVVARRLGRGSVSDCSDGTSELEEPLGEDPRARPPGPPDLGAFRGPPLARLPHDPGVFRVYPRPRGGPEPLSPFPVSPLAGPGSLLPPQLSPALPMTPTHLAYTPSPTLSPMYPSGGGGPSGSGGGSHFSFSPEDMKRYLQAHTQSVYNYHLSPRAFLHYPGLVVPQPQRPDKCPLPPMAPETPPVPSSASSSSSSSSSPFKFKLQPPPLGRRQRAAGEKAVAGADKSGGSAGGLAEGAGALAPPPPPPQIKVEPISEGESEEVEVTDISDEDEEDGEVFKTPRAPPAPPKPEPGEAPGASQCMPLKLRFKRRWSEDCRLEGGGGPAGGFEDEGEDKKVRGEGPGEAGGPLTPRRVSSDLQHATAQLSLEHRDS
As to conditions: protein: recombinant; tags: N-terminal GST; dsDNA, one strand shown. In a few lines: as §1

The target of experiment [12] is T7, ETV3L (Homo sapiens, UniProt Q6ZN32 1-361).
T7 sequence: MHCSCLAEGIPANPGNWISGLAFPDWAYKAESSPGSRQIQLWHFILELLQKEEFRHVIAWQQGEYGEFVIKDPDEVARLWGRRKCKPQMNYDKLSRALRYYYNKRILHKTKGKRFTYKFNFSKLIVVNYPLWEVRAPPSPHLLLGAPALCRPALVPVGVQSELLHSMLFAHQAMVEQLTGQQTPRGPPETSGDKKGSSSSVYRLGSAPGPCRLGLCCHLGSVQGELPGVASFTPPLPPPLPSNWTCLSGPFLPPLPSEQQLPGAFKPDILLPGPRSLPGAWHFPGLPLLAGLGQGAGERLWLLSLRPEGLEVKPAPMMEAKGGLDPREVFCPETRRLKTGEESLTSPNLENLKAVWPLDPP
The settings on record: protein: recombinant; tags: N-terminal GST; dsDNA, one strand shown. In a few lines:
as §1

The target of experiment [13] is T8, ETS2 (Homo sapiens, UniProt P15036 1-469).
T8 sequence: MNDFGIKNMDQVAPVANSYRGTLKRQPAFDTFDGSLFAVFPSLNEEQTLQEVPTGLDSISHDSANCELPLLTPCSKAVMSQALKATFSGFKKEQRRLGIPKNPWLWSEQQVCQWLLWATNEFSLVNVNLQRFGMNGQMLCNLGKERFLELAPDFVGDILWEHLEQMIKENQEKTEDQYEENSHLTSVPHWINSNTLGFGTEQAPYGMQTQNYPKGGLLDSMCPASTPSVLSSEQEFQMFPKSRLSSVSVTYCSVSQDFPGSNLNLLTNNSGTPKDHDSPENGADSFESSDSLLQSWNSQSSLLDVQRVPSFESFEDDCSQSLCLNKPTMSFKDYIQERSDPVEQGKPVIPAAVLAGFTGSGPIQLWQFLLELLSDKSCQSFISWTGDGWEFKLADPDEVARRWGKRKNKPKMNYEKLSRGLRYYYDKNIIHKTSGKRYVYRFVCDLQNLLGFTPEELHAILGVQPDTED
The settings on record: protein: recombinant; tags: N-terminal GST; dsDNA, one strand shown. In a few lines:
as §1

Experiment [14] deals with T9, SPDEF (Homo sapiens, UniProt O95238 1-335).
T9 sequence: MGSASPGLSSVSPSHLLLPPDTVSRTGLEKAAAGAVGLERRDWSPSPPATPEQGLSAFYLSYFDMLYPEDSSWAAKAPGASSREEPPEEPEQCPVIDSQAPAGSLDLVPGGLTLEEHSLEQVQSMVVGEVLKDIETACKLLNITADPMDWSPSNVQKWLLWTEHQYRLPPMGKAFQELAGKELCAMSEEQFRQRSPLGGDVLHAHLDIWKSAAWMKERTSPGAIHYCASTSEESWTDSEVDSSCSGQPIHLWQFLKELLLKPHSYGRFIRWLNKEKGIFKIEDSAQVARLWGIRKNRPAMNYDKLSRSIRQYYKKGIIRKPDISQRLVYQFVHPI
The settings on record: protein: recombinant; tags: N-terminal GST; dsDNA, one strand shown. The essentials: as §1

For experiment [15], the target named is T10, ETV7 (Homo sapiens, UniProt Q9Y603 1-341).
T10 sequence: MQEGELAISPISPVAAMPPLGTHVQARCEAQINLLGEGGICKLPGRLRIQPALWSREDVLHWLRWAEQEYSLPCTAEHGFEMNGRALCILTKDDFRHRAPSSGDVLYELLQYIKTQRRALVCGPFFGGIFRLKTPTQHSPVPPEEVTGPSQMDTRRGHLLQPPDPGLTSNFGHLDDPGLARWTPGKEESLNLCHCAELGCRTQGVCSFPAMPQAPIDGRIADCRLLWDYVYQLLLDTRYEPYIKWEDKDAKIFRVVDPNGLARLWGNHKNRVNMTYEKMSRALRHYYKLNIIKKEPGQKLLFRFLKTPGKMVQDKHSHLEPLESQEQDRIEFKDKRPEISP
The settings on record: protein: recombinant; tags: N-terminal GST; dsDNA, one strand shown. The essentials: as §1

Experiment [16] has as its target T11, ELF5 (Homo sapiens, UniProt Q9UKW6-2 1-255).
T11 sequence: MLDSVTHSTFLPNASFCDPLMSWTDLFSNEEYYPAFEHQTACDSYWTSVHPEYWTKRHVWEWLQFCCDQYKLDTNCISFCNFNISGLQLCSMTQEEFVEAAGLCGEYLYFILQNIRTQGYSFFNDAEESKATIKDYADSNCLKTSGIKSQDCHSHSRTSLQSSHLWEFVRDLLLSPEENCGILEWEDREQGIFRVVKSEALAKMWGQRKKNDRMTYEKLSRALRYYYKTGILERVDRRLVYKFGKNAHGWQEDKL
As to conditions: protein: recombinant; tags: N-terminal GST; dsDNA, one strand shown. In a few lines:
as §1

The target in experiment [17] is T12, ETV3 (Homo sapiens, UniProt P41162-2 1-143).
T12 sequence: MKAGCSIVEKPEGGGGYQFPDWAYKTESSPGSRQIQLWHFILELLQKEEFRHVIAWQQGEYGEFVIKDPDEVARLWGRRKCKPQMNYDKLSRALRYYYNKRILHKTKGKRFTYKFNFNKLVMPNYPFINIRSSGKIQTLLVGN
The settings on record: protein: recombinant; tags: N-terminal GST; dsDNA, one strand shown. In a few lines: as §1

The target in experiment [18] is ETV6 (Homo sapiens, UniProt P41212 1-452). The settings on record: protein: recombinant; tags: N-terminal GST; dsDNA, one strand shown. In a few lines:
as §1

ETV6, sequence (P41212 whole entry): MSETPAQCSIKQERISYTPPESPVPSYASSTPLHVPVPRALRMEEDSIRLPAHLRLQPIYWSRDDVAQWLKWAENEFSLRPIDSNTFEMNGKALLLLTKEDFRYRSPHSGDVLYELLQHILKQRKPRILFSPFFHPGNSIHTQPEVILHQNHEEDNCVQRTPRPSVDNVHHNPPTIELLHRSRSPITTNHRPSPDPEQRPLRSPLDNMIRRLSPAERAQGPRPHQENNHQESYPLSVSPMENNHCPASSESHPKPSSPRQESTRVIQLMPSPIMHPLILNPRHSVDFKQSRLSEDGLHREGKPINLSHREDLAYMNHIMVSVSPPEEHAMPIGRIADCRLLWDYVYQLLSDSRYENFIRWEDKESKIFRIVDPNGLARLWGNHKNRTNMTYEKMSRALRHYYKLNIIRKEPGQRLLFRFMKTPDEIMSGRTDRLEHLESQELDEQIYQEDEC
HSF1, sequence (Q00613 whole entry): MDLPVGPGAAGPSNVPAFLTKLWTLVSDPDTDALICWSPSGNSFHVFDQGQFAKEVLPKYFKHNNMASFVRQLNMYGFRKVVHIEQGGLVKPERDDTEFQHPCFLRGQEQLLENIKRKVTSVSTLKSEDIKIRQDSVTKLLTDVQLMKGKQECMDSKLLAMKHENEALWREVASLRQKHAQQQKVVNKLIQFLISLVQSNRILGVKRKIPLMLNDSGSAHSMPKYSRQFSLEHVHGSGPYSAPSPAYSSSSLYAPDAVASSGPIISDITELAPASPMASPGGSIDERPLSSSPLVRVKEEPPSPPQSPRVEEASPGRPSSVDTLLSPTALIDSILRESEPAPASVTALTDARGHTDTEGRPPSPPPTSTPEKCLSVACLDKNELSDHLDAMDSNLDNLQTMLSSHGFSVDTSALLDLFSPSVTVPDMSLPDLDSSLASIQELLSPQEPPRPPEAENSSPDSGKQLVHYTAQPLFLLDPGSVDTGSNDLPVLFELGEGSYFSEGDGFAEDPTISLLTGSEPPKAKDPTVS
ETV5, sequence (P41161 whole entry): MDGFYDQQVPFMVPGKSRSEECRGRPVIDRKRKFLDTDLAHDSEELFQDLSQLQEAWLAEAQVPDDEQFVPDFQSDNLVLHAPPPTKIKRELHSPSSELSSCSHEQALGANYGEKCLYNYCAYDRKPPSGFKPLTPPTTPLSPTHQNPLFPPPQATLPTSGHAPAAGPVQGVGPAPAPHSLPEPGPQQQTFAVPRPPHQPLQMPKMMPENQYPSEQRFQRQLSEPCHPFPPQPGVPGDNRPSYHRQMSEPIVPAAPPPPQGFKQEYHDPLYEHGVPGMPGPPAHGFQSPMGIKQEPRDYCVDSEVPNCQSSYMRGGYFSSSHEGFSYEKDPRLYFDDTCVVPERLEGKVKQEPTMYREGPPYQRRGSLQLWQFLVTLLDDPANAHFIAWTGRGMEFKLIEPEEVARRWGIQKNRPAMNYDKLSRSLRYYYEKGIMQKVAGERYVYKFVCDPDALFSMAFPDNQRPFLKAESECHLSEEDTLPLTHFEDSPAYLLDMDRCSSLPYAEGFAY

For CGATTG, the binding signal in [1] is 1.12 fold enrichment (6-mer frequency, TF over GST control); in experiment [2], 1.18 fold enrichment (6-mer frequency, TF over GST control); in [3] it was 1.21 fold enrichment (6-mer frequency, TF over GST control); in experiment [4], 1.08 fold enrichment (6-mer frequency, TF over GST control); in experiment [5] it was 1.28 fold enrichment (6-mer frequency, TF over GST control); in [6], 1.34 fold enrichment (6-mer frequency, TF over GST control). Besides, the binding signal in [7] was 1.08 fold enrichment (6-mer frequency, TF over GST control); in experiment [8], 1.14 fold enrichment (6-mer frequency, TF over GST control); in [9] it was 1.16 fold enrichment (6-mer frequency, TF over GST control); in experiment [10], 1.16 fold enrichment (6-mer frequency, TF over GST control); in experiment [11] it was 1.24 fold enrichment (6-mer frequency, TF over GST control); in [12] it was 1.17 fold enrichment (6-mer frequency, TF over GST control). For the same sequence, the binding signal in [13] is 1.15 fold enrichment (6-mer frequency, TF over GST control); in [14], 1.22 fold enrichment (6-mer frequency, TF over GST control); in experiment [15], 1.18 fold enrichment (6-mer frequency, TF over GST control); in [16], 1.11 fold enrichment (6-mer frequency, TF over GST control); in experiment [17], 1.07 fold enrichment (6-mer frequency, TF over GST control); in [18], 1.22 fold enrichment (6-mer frequency, TF over GST control).
